# Test results: PubChem BioAssay (EPA / NIEHS)
# Inconclusive results are not listed. Calls of active or inactive are those of the source. The calls were made as follows: active = hit-call score of the fitted dose curve at least 0.9, where 1 is the maximum; inconclusive = response in the unintended direction; inactive = score below 0.9.
# Columns and labels:
# [1] = target: human Dual Specificity Protein Phosphatase 3 (DUSP3), DUSP3 (gene 1845) (UniProt P51452); assay: NVS_ENZ_hDUSP3: NovaScreen (NVS) Enzymatic Assay for human Dual Specificity Protein Phosphatase 3 (DUSP3) (AID 2283152);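 also: phosphatase activity of recombinant human DUSP3 on a fluorogenic substrate without cells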
# How it was run: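 Cell-free fluorescence-intensity enzyme activity assay with recombinant protein and substrate; loss of signal fitted relative to DMSO baseline. Primary screen in duplicate at 25 uM, actives then run in concentration series; measured 0 h after dosing.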
# [2] = target: human FYN Proto-Oncogene, Src family Tyrosine Kinase (Fyn), FYN (gene 2534) (UniProt P06241); assay: NVS_ENZ_hFyn: NovaScreen (NVS) Enzymatic Assay for human FYN Proto-Oncogene, Src family Tyrosine Kinase (Fyn) (AID 2283161)
# How it was run: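 Cell-free kinase activity read by fluorescence after mobility-shift separation of substrate and product, 1 h post-dose. Initial single concentration 25 uM in duplicate, then concentration-response follow-up; DMSO baseline.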
# [3] = target: human Ephrin type-A Receptor 1 (EphA1), EPHA1 (gene 2041) (UniProt P21709); assay: NVS_ENZ_hEphA1: NovaScreen (NVS) Enzymatic Assay for human Ephrin type-A Receptor 1 (EphA1) (AID 2283158);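 also: activity is signal loss versus DMSO meaning EphA1 kinase inhibition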
# How it was run: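 Cell-free enzymatic assay with recombinant EphA1 and fluorescent substrate; product separated by electrophoretic mobility shift, fluorescence intensity read 1 hour after dosing. Loss of signal versus DMSO baseline; primary duplicate screen at 25 uM, actives followed to 50 uM top concentration.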
# [4] = target: human Esterase Plasma (ES), BCHE (gene 590) (UniProt P06276); assay: NVS_ENZ_hES: NovaScreen (NVS) Enzymatic Assay for human Esterase Plasma (ES) (AID 2283157)
# How it was run: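 Primary single-concentration screen at 25 uM in duplicate, then concentration-response to a 50 uM top dose. Human plasma esterase activity detected colorimetrically after 0.25 h incubation, with DMSO as baseline.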
# [5] = target: human Colony Stimulating Factor 1 Receptor (CSF1R), CSF1R (gene 1436) (UniProt P07333); assay: NVS_ENZ_hCSF1R: NovaScreen (NVS) Enzymatic Assay for human Colony Stimulating Factor 1 Receptor (CSF1R) (AID 2283150)
# How it was run: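 Compounds screened in duplicate at 25 uM, then concentration-response (top 50 uM) for those passing threshold such as 30% inhibition; recombinant CSF1R activity measured 1 h post-dosing via fluorescent substrate/product mobility-shift separation, loss of signal versus DMSO.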
# [6] = target: human Elastase, ELANE (gene 1991) (UniProt P08246); assay: NVS_ENZ_hElastase: NovaScreen (NVS) Enzymatic Assay for human Elastase (AID 2283153)
# Method: NVS_ENZ_hElastase is a biochemical, single-readout assay that uses extracted gene-proteins from Human neutrophils in a cell-free assay. Measurements were taken 1.5 hours after chemical dosing in a 96-well plate.NVS_ENZ_hElastase is one of one assay component(s) measured or calculated from the NVS_ENZ_hElastase assay. It is designed to make measurements of enzyme activity, a form of enzyme reporter, as detected with absorbance signals by Spectrophotometry technology.Data from the assay component NVS_ENZ_hElastase was analyzed into 1 assay endpoint. This assay endpoint, NVS_ENZ_hElastase, was analyzed in the positive analysis fitting direction relative to DMSO as the negative control and baseline of activity. Using a type of enzyme reporter, loss-of-signal activity can be used to understand changes in the enzymatic activity as they relate to the gene ELANE. Furthermore, this assay endpoint can be referred to as a primary readout, because this assay has produced multiple assay endpoints where this one serves a enzymatic activity function. To generalize the intended target to other relatable targets, this assay endpoint is annotated to the protease intended target family, where the subfamily is serine protease.
# (§1) Binding assays used specific radioligands (tritiated, iodinated) with non-radioactive competitive displacement ligands in agonist or antagonist protocols (as indicated) and various reference compounds and inhibitors to titrate specific binding to receptors and transporters. Most enzyme assays (CYPs, kinases, phosphatases, proteases, HDACs) used recombinant protein and specific substrates (fluorescence mostly, some colorimetric and radioactive) and inhibitors, followed by a biochemical separation of substrate and product. All assays for the biochemical HTS were initially run in duplicate at a single concentration (10 uM for CYP450 assays and 25 uM for all others). Assay-chemical combinations meeting a pre-defined threshold (e.g., 30% inhibition and other criteria defined below) were then run in singleton concentration-response format with maximum concentration of 20 uM for CYPs and 50 uM for all others. Each assay was run with positive and negative controls, and concurrent controls on every plate. The follow-up (secondary) screen tested active chemical-pairs in concentration series, as well as a few additional assays not tested in the primary screen, some selected negative inactives, and several cases re-run in the concentration series for confirmatory purposes.
# [7] = target: human Fibroblast Growth Factor Receptor 1 (FGFR1), FGFR1 (gene 2260) (UniProt P11362); assay: NVS_ENZ_hFGFR1: NovaScreen (NVS) Enzymatic Assay for human Fibroblast Growth Factor Receptor 1 (FGFR1) (AID 2283159);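 as to AC50: hits lower the signal so potencies describe inhibitors of the kinase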
# How it was run: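 Cell-free recombinant kinase with fluorescent substrate, product separated by electrophoretic mobility shift; read 1 hour after dosing, loss of signal relative to DMSO. Initial screen in duplicate at 25 uM, actives followed in concentration series.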
# [8] = target: human Casein Kinase 1-delta (CK1D), CSNK1D (gene 1453) (UniProt P48730); assay: NVS_ENZ_hCK1D: NovaScreen (NVS) Enzymatic Assay for human Casein Kinase 1-delta (CK1D) (AID 2283148)
# How it was run: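 Recombinant human CK1-delta, cell-free; fluorescent substrate with electrophoretic mobility-shift separation of product, read 1 h after dosing. Single 25 uM duplicate screen, then concentration-response up to 50 uM; loss of signal vs DMSO.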
# [9] = target: human Epidermal Growth Factor Receptor (EGFR), EGFR (gene 1956) (UniProt P00533); assay: NVS_ENZ_hEGFR: NovaScreen (NVS) Enzymatic Assay for human Epidermal Growth Factor Receptor (EGFR) (AID 2283151)
# Method: NVS_ENZ_hEGFR is a biochemical, single-readout assay that uses extracted gene-proteins in a cell-free assay. Measurements were taken 1 hour after chemical dosing in a 384-well plate.NVS_ENZ_hEGFR is one of one assay component(s) measured or calculated from the NVS_ENZ_hEGFR assay. It is designed to make measurements of enzyme activity, a form of enzyme reporter, as detected with fluorescence intensity signals by Fluorescence and electrophoretic mobility shift technology.Data from the assay component NVS_ENZ_hEGFR was analyzed into 1 assay endpoint. This assay endpoint, NVS_ENZ_hEGFR, was analyzed in the positive analysis fitting direction relative to DMSO as the negative control and baseline of activity. Using a type of enzyme reporter, loss-of-signal activity can be used to understand changes in the enzymatic activity as they relate to the gene EGFR. Furthermore, this assay endpoint can be referred to as a primary readout, because this assay has produced multiple assay endpoints where this one serves a enzymatic activity function. To generalize the intended target to other relatable targets, this assay endpoint is annotated to the kinase intended target family, where the subfamily is receptor tyrosine kinase.
# as §1
# [10] = target: human Ephrin type-A Receptor 2 (EphA2), EPHA2 (gene 1969) (UniProt P29317); assay: NVS_ENZ_hEphA2: NovaScreen (NVS) Enzymatic Assay for human Ephrin type-A Receptor 2 (EphA2) (AID 2283155)
# How it was run: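 Enzyme activity of recombinant EphA2 read by fluorescence after mobility-shift separation, 1 h after dosing. Chemicals first tested at 25 uM (duplicate); those passing threshold run as concentration series, top 50 uM, single replicate, relative to DMSO.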
# human Ephrin type-A Receptor 2 (EphA2), EPHA2 (gene 1969), sequence (P29317 whole entry, looked up): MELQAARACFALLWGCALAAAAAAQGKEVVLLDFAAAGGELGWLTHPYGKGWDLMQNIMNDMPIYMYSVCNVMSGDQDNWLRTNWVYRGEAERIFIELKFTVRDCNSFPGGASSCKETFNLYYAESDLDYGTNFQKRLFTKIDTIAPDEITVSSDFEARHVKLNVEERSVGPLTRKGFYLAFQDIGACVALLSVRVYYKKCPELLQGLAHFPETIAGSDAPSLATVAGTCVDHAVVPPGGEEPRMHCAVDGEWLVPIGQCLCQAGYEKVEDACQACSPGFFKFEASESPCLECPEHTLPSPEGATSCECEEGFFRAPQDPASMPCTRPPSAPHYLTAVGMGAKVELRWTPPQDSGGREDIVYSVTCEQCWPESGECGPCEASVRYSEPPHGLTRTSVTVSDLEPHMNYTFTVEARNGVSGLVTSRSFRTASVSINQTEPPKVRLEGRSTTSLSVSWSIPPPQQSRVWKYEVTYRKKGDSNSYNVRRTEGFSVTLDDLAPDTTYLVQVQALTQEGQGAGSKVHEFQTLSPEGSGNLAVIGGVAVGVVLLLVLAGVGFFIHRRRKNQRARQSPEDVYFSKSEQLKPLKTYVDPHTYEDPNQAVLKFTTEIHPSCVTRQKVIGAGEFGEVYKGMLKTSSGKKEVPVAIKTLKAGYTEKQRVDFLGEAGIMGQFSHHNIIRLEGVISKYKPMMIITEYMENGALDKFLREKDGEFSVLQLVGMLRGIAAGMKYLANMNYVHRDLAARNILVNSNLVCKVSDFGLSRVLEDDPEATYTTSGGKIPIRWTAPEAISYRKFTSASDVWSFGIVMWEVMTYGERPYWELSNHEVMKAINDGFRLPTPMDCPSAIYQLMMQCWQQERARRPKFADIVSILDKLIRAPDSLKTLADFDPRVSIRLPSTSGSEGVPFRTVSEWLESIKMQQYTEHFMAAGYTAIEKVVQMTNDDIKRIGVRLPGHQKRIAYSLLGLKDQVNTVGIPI
# human Epidermal Growth Factor Receptor (EGFR), EGFR (gene 1956), sequence (P00533 whole entry, looked up): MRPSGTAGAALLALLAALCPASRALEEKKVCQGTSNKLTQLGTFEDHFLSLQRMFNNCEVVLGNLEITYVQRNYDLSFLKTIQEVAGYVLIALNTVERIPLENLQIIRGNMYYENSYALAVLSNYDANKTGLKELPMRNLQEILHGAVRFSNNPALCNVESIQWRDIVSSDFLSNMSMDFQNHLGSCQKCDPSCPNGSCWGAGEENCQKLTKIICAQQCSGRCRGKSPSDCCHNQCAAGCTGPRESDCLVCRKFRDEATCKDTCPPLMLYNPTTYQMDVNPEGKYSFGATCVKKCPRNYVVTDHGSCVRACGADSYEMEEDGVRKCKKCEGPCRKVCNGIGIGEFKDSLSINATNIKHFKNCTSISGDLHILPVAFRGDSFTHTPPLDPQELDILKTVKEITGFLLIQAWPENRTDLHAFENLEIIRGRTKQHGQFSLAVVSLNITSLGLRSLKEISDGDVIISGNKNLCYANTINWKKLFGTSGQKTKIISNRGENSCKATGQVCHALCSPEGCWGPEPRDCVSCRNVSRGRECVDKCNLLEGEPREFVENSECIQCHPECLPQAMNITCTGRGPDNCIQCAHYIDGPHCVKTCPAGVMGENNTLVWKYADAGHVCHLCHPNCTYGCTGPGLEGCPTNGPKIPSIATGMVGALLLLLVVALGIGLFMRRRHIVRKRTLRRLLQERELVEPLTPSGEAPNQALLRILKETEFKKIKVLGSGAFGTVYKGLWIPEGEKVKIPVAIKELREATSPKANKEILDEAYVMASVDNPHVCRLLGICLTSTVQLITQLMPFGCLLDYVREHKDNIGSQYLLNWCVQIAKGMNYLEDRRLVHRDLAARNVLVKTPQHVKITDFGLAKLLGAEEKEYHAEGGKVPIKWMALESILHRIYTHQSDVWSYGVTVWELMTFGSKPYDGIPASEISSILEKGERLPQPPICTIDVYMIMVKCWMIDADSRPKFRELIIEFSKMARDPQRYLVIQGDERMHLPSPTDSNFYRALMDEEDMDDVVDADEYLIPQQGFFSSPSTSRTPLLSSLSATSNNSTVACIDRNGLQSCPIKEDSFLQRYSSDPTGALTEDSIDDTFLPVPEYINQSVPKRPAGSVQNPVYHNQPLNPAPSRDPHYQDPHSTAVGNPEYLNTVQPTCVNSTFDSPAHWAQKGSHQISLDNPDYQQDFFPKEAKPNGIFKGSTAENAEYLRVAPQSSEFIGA
# human FYN Proto-Oncogene, Src family Tyrosine Kinase (Fyn), FYN (gene 2534), sequence (P06241 whole entry, looked up): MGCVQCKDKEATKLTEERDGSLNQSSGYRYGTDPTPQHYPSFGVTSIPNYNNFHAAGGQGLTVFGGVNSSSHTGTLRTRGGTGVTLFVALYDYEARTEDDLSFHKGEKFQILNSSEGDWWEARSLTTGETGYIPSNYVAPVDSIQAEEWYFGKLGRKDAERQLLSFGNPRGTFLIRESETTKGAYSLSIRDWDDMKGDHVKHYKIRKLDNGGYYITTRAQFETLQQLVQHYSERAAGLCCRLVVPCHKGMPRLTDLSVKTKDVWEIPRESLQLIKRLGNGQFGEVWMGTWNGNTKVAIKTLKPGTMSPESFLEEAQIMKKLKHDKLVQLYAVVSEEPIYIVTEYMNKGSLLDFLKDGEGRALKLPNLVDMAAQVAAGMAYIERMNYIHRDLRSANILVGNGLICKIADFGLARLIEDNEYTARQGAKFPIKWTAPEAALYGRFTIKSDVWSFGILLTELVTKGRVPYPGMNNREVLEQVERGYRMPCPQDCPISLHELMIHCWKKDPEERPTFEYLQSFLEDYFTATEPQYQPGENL
# human Fibroblast Growth Factor Receptor 1 (FGFR1), FGFR1 (gene 2260), sequence (P11362 whole entry, looked up): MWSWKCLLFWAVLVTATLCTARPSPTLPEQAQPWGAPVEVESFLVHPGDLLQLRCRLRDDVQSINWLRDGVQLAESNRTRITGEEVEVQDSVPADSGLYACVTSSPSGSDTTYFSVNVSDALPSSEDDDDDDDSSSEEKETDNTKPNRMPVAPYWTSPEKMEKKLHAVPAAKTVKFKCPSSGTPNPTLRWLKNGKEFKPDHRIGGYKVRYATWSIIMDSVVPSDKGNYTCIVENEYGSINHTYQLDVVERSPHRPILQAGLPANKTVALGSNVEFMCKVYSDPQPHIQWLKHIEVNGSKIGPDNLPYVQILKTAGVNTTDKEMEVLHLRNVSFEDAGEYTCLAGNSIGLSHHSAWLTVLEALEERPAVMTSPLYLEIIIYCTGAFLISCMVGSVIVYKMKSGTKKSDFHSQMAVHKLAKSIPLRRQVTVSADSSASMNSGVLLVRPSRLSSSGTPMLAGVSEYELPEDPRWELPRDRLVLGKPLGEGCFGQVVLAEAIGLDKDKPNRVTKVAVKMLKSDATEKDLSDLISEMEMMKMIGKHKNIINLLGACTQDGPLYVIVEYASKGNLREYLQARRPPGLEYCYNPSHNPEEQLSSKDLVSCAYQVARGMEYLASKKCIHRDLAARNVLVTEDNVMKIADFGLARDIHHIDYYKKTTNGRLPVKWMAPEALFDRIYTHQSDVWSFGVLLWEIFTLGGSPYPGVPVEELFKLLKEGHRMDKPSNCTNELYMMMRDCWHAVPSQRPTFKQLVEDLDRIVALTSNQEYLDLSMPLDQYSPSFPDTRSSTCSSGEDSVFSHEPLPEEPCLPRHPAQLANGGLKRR
# human Casein Kinase 1-delta (CK1D), CSNK1D (gene 1453), sequence (P48730 whole entry, looked up): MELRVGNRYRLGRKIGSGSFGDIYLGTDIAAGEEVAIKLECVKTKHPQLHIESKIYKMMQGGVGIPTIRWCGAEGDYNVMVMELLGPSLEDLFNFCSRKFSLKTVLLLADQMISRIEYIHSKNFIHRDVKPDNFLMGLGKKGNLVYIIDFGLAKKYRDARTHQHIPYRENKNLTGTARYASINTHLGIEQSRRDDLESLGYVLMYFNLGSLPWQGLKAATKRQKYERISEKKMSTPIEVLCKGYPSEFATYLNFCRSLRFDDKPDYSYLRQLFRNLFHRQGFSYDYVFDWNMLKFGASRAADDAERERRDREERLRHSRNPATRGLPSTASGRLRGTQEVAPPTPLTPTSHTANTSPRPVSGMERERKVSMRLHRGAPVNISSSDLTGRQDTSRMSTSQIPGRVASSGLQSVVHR
# human Ephrin type-A Receptor 1 (EphA1), EPHA1 (gene 2041), sequence (P21709 whole entry, looked up): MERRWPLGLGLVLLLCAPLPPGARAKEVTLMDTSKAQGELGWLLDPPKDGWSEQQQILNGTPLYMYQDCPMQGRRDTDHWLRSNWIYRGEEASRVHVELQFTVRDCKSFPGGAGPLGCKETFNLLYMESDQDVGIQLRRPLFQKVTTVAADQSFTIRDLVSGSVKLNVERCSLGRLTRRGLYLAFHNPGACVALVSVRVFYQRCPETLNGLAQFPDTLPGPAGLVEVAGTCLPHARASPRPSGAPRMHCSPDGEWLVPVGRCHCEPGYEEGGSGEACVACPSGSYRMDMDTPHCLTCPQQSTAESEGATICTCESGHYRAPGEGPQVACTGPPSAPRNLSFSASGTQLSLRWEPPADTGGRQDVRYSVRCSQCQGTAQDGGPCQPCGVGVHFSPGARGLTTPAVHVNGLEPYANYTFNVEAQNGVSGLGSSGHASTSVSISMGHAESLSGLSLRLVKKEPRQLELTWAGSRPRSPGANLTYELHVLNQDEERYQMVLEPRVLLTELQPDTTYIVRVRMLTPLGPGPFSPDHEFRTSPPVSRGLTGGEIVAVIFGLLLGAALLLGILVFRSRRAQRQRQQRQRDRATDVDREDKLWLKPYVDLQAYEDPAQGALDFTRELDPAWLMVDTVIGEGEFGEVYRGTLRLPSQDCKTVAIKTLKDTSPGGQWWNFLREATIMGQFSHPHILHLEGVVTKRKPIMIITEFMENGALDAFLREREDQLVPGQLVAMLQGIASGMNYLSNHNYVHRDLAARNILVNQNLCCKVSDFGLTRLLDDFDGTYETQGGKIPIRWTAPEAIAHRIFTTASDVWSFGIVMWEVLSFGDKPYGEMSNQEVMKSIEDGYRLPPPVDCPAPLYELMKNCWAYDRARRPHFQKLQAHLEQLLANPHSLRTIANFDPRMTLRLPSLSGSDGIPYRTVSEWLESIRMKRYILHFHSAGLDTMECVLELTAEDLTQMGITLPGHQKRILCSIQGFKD
smiles,measurement,setting,value
CCC[CH2][Sn]([Cl])([CH2]CCC)[CH2]CCC,AC50,[1],6.34 µM (active)
same,outcome,[2],inactive
COP(=S)(OC)SCN1C(=O)c2ccccc2C1=O,outcome,[1],inactive
OCCCBr,outcome,[3],inactive
CCOC(=O)[C@]1(c2ccccc2)Oc2ccccc2[C@@H]1N,AC50,[4],16.7 µM (active)
C1=Cc2cccc3cccc1c23,outcome,[1],inactive
same,outcome,[4],inactive
C[C@]12C=CC3=C4CCC(=O)C=C4CC[C@H]3[C@@H]1CC[C@@H]2O,outcome,[5],inactive
CN(C)[C@@H]1C(=O)C(C(N)=O)=C(O)[C@@]2(O)C(=O)C3=C(O)c4c(O)cccc4[C@@](C)(O)[C@H]3C[C@@H]12,AC50,[1],7.39 µM (active)
same,AC50,[6],18.5 µM (active)
same,outcome,[4],inactive
O=C(Oc1ccc(Br)cc1)N1CCN2CCC1CC2,outcome,[7],inactive
CC(C)(O)c1cnn2c(-c3ccc(F)c(-c4c(F)cccc4C#N)c3)cnc2n1,outcome,[8],inactive
same,AC50,[1],40.8 µM (active)
CCOc1cccc(C2(N3CCN(c4ccccc4)CC3)CCC(C)CC2)c1 (stereo not given),outcome,[4],inactive
CC(C)(C)C(O)(CCc1ccc(Cl)cc1)Cn1cncn1 (stereo not given),outcome,[9],inactive
same,AC50,[4],22.7 µM (active)
O=[N+]([O-])C(Br)(CO)CO,AC50,[4],32.1 µM (active)
O=C(N[C@H](c1ccccc1)[C@@H]1CN2CCC1CC2)c1c(Cl)ccc(C(F)(F)F)c1Cl,AC50,[4],19.8 µM (active)
CCCCCCCCOC(=O)c1ccc(C(=O)OCCCCCCCC)c(C(=O)OCCCCCCCC)c1,AC50,[6],37.9 µM (active)
same,outcome,[10],inactive
c1ccc2c(c1)-c1cccc3cccc-2c13,outcome,[2],inactive
CCCCCCCCCCCCCN1CC(C)OC(C)C1 (stereo not given),outcome,[6],inactive
same,outcome,[10],inactive
same,outcome,[4],inactive
same,outcome,[2],inactive
CCN(CC)N=O,outcome,[8],inactive
same,outcome,[5],inactive
same,outcome,[9],inactive
same,outcome,[10],inactive
same,outcome,[7],inactive
same,outcome,[2],inactive
c1ccc(NNc2ccccc2)cc1,AC50,[4],31.6 µM (active)
CN(C)C(=O)Nc1ccc(Cl)cc1,outcome,[10],inactive
same,outcome,[4],inactive
Oc1ccccc1Cl,outcome,[10],inactive
same,outcome,[7],inactive
Oc1ccc2ccc3cccc4ccc1c2c34,AC50,[6],4.52 µM (active)
same,AC50,[7],14.9 µM (active)
C=CCc1ccc2c(c1)OCO2,outcome,[7],inactive
CNC(=O)Oc1cccc2c1OC(C)(C)C2,AC50,[4],27.3 µM (active)
same,outcome,[2],inactive
Nc1ccc(Cl)cc1N,AC50,[1],6.31 µM (active)
same,outcome,[6],inactive
same,outcome,[4],inactive
CCCCCCCCn1sccc1=O,AC50,[1],26 µM (active)
same,outcome,[3],inactive
COc1cc(C=O)cc2c1[C@H](COC(N)=O)[C@]1(OC(C)=O)ON2C[C@H]2[C@@H]1N2C(C)=O,outcome,[5],inactive
same,AC50,[6],5.75 µM (active)
same,outcome,[3],inactive
Cc1cccc(N)c1N,AC50,[1],25 µM (active)
same,AC50,[4],23.1 µM (active)
O=C(Nc1ccccc1)c1ccccc1I,outcome,[4],inactive
ClCCOCCCl,outcome,[9],inactive
same,outcome,[7],inactive
Nc1ccc([N+](=O)[O-])cc1,outcome,[5],inactive
O=[N+]([O-])c1ccc(Oc2ccc(Cl)cc2Cl)cc1,outcome,[6],inactive
CCCCC(CC)COC(=O)c1ccc(C(=O)OCC(CC)CCCC)c(C(=O)OCC(CC)CCCC)c1 (stereo not given),outcome,[9],inactive
same,outcome,[3],inactive
same,outcome,[7],inactive
CCCCCOC(=O)c1ccccc1C(=O)OCCCCC,outcome,[6],inactive
CCNS(=O)(=O)C(F)(F)C(F)(F)C(F)(F)C(F)(F)C(F)(F)C(F)(F)C(F)(F)C(F)(F)F,outcome,[8],inactive
same,outcome,[9],inactive
same,outcome,[1],inactive
same,outcome,[10],inactive
same,outcome,[3],inactive
same,outcome,[7],inactive
Cc1ccc(N=C=O)cc1N=C=O,AC50,[1],12.6 µM (active)
same,AC50,[6],8.38 µM (active)
[Cl-].[Cl-].[Hg+2],AC50,[4],20.9 µM (active)
